Hits are enriched below; roughly 1.9% of the tested compounds scored in any of these assays.
GLD-1 RNA inh = GLD-1-TGE RNA interaction inhibition (C. elegans). Q17339. purified GLD-1 + fluorescein TGE RNA, fluorescence polarization. inhibition, % at 5.96 µM. 0.44% of 320,000 active. AID 2280;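 active = percent inhibition above a per-plate cutoff, the plate mean of test compounds plus 3 SD, cut at about 30% in these data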;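 note: 0% = DMSO wells with GLD-1 and probe and 100% = wells lacking GLD-1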
MEX-5 binding = C. elegans MEX-5 TCR-2 RNA binding activity; AID 1832; activity score (negative = inhibition of binding), % at 10 µM; 0.38% of 300,000 active; MEX-5/FITC-TCR2 RNA binding, fluorescence polarization; stronger effect = lower value;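 active = inhibition past about -25% in most replicates, and total fluorescence under double the plate's negative control median, limit read from the data; inconclusive = replicates evenly split on the limit, or fluorescence at least double controls; inactive = too little inhibition in most replicates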;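 note: 0% = DMSO and -100% = 5 µM competing unlabeled TCR2 RNA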
MCL1-BIM inh = MCL1-BIM-BH3 interaction inhibition (human); inhibition, % at 10.9 µM; Q07820; 0.68% of 320,000 active; GST-MCL1 / FITC-Bim-BH3 fluorescence polarization;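 active = inhibition above the mean inhibition of all tested compounds plus 3 SD, set per campaign, cut at about 40% in these data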;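 note: 0% = DMSO wells and 100% = unlabeled Bim-BH3 peptide control; higher means more loss of mP so more displacement of Bim peptide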
Target sequence (Q07820 whole entry, looked up): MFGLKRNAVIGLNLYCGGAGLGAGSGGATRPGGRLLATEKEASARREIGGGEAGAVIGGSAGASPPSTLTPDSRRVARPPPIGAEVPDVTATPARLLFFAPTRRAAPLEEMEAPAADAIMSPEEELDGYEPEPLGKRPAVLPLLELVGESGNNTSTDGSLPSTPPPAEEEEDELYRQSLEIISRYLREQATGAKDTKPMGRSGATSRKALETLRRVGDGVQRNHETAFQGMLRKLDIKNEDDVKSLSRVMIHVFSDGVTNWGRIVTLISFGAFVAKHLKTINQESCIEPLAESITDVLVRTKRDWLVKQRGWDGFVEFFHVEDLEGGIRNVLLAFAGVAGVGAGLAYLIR
BCLXL inh = inhibitors of human Bcl-xL; GST-Bcl-xL / FITC-Bim BH3 peptide fluorescence polarization; inhibition, % at 10.9 µM; 0.7% of 320,000 active; AID 2129;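 active = inhibition above the mean of all tested compounds plus 3 SD, cutoff set per campaign, cut at about 30% in these data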;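 note: 0% = DMSO wells and 100% = unlabeled Bim-BH3 peptide competitor; inhibitors lower millipolarization by displacing the labeled peptide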
Target sequence (Q07817 whole entry, looked up): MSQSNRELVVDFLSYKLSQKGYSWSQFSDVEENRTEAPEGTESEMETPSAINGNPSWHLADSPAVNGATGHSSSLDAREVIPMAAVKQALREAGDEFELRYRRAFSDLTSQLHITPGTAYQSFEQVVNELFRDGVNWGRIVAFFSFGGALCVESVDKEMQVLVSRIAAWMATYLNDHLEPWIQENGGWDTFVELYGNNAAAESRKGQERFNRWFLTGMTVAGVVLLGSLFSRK
LANA-H2A inh = blocks KSHV LANA binding to histone H2A/H2B | inhibition, % (no concentration beside the values) | cell-free LANA-H2A/H2B peptide, fluorescence polarization | Q9QR71 | 0.6% of 320,000 active; in the data active = inhibition mostly above about 10%, no sharp cut-off; inactive = mostly below about 6.7%
Yeast superoxide = lowers age-related superoxide in aged yeast cells. S. cerevisiae aged cells, superoxide DHE fluorescence; stronger effect = lower value. superoxide response (% of plate mean), % at 10 µM. 0.18% of 330,000 active. AID 2690;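 active = superoxide response under a set limit, about three screen SD below normal, cut at about 65% in these data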;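 note: yeast aged for seven days with compound at 30 °C before DHE staining; 100% = average MFI of all compound-treated wells on the plate with controls excluded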
BCLXL inh confirm = counter-screen for MCL1 inhibitors: confirmation of human Bcl-xL inhibitors | GST-Bcl-xL / FITC-Bim BH3 peptide FP binding | shares compounds with MCL1-BIM inh | AID 2166 | 54% of 1,700 active | inhibition, % at 10.9 µM;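 active = inhibition above a cutoff equal to the mean inhibition of all tested compounds plus 3 SD, cut at about 30% in these data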;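 note: 0% = DMSO wells and 100% = unlabeled Bim BH3 control peptide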
MCL1 BIM confirm = MCL1-BIM-BH3 interaction inhibition, confirmation. shares compounds with MCL1-BIM inh. 61% of 1,700 active. inhibition, % at 10.9 µM. GST-MCL1 / FITC-Bim-BH3 fluorescence polarization. AID 2168;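 active = inhibition above the average of all tested compounds plus 3 SD, cut at about 40% in these data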;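 note: 0% = DMSO wells and 100% = unlabeled Bim-BH3 control peptide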
Numbers without * were called inactive; ? = inconclusive; nt = no result given; + = active, no number.

SMILES	GLD-1 RNA inh	MEX-5 binding	MCL1-BIM inh	BCLXL inh	LANA-H2A inh	Yeast superoxide	BCLXL inh confirm	MCL1 BIM confirm
CCCCn1c(O)c(C(=O)/C=C/c2c[nH]c3ccccc23)c(=O)[nH]c1=O	28	-10	85*	-7	2	85	-35	-52
O=C1CN(O)C(c2ccccc2Cl)=c2cc(Br)ccc2=N1	-6	2	8	1	-3	103	nt	nt
Oc1ccccc1C1NCc2ccccc2-n2cccc21 (configuration not stated)	3	1	-2	-3	0	105	nt	nt
O=C1NC(=O)C(=Cc2cc3c(cc2[N+](=O)[O-])OCO3)C(=O)N1	13	-12	19	32*	6	83	nt	nt
CCN1C[C@]2(C)CC[C@H](OC)[C@]34C2[C@H](OC(C)=O)[C@@]2(OCO[C@@]25C[C@H](OC)[C@H]2C[C@]3(O)C5[C@H]2OC)[C@@H]14	1	2	-2	-1	3	95	nt	nt
O=[N+]([O-])c1ccc(N2CCCCC2)c2ncccc12	0	1	-8	0	1	93	nt	nt
C[C@]12C[C@H](O)[C@@H](O)CC1=CCC1C2CC[C@@]2(C)C1CC[C@@H]2O (some centres not stated)	-1	nt	nt	nt	-5	75	nt	nt
O=C1NC(=O)N(c2ccccc2)C(=O)/C1=C\c1ccc([N+](=O)[O-])o1	12	-2	42*	36*	5	98	nt	nt
CN(C)C1C(=O)C(C(N)=O)=C(O)C2(O)C(=O)C3=C(O)c4c(O)cccc4C(C)(O)C3CC12 (configuration not stated)	9	?	62*	30*	4	98	14	20
CCN(CC)C(=O)c1ccc2c(c1)C1C(Cl)C(Sc3ccccc3[N+](=O)[O-])CC1C(C(=O)O)N2 (configuration not stated)	17	-56*	95*	86*	4	90	34*	37
CCOC(=O)[C@@H]1[C@H]2COc3ccc(Br)cc3[C@H]2N2C(=O)N(c3cccc(C)c3)C(=O)[C@]12C	8	nt	nt	nt	4	114	nt	nt
CC[C@H](C)[C@@H]1O[C@@]2(C=CC1C)CC1C[C@@H](CC=C(C)C(O[C@H]3CC(OC)C(O[C@H]4CC(OC)C(O)C(C)O4)C(C)O3)C(C)C=CC=C3CO[C@@H]4C(O)C(C)=C[C@@H](C(=O)O1)[C@]34O)O2 (some centres not stated)	8	nt	-5	11	3	75	nt	nt
C=CCn1c(O)c(C(CC)=Nc2ccc3c(c2)CCC3)c(=O)[nH]c1=O	-5	-2	4	2	-3	115	nt	nt
O=[N+]([O-])c1ccc(N2CCCCCC2)c2nonc12	138*	?	149*	132*	-16	106	108*	113*
O=[N+]([O-])c1ccc(NCc2ccccc2)c2nonc12	198*	-36*	175*	147*	17	111	167*	197*
CCOc1cc2c(cc1OCC)-n1cccc1C(c1cccc([N+](=O)[O-])c1)NC2 (configuration not stated)	-12	1	5	5	-2	84	nt	nt
O=C(O)c1cccc2c1NC(c1cccc([N+](=O)[O-])c1)C1CC(Sc3ccccc3[N+](=O)[O-])C(Cl)C21 (configuration not stated)	nt	-1	nt	nt	nt	nt	nt	nt
COC(=O)C1=C(c2ccccc2OCc2ccccc2)C[C@@H]2CC[C@H]1N2C(=O)NCc1cccc(C(F)(F)F)c1	-3	nt	9	12	-4	111	nt	nt
Cc1ccc2c(c1Cl)NC(C(=O)O)C1CC(Sc3ccccc3[N+](=O)[O-])C(Cl)C21 (configuration not stated)	-8	-2	59*	27	-6	107	-22	-32
O=C1NC(=O)C(=C/C=C/c2coc3ccc(Br)cc3c2=O)C(=O)N1	11	-2	74*	86*	-8	94	92*	111*
CN1CCc2cc3c(c4c2C1Cc1ccccc1-4)OCO3 (configuration not stated)	94*	?	+	166*	4	109	77*	87*
COC(=O)Cn1cc(/C=C2\C(=O)NC(=O)N(c3ccccc3)C2=O)c2ccccc21	-7	-43*	135*	4	1	94	73*	94*
N/C(=N\N=C/c1ccc(-c2ccc(O)c(C(=O)O)c2)o1)N[N+](=O)[O-]	-5	-29*	80*	23	-8	92	29	81*
C[N+]1(C)C2CCC1CC(OC(=O)C(CO)c1ccccc1)C2 (configuration not stated)	-1	2	-24	-10	-2	84	nt	nt
CN1[C@@H]2CC[C@H]1CC(OC1c3ccccc3CCc3ccccc31)C2 (some centres not stated)	-1	nt	4	0	-9	89	nt	nt
SMILES	GLD-1 RNA inh	MEX-5 binding	MCL1-BIM inh	BCLXL inh	LANA-H2A inh	Yeast superoxide	BCLXL inh confirm	MCL1 BIM confirm
C[C@]12CCC3C(CC[C@H]4C[C@@H](O)CC[C@]34C)C1C/C(=N/O)[C@@H]2O (some centres not stated)	-4	nt	nt	nt	-5	115	nt	nt
CN(C)[C@@H]1C(=O)C(C(N)=O)=C(O)[C@@]2(O)C(=O)C3=C(O)c4c(O)cccc4[C@@](C)(O)C3[C@H](O)C12 (some centres not stated)	77*	-11	+	153*	1	113	37*	87*
Cc1ncc2n1-c1ccc(Cl)cc1C(c1ccccc1F)=NC2	-1	nt	nt	nt	nt	109	nt	nt
CCN(CC)c1ccc(/C=C2/C(=O)NC(=O)N(CC3CCCO3)C2=O)cc1 (configuration not stated)	30	-4	50*	52*	2	89	16	-24
c1ccc2nc(N3CCNCC3)ccc2c1	5	nt	6	2	0	101	nt	nt
Cc1ccccc1N1C(=O)/C(=C/c2ccco2)C(=O)NC1=S	6	-2	98*	97*	26*	98	97*	99*
C=CCn1c(O)c(C(CC)=Nc2ccc(N(C)C)cc2)c(=O)[nH]c1=O	22	-1	45*	29	0	87	18	10
Cc1cc(C=C2C(=O)NC(=O)NC2=O)c(C)n1-c1ccc2c(c1)OCO2	-4	-7	-8	3	2	102	nt	nt
